Experimental findings from PubChem BioAssay (Tox21) are described below.

Records with an inconclusive call do not appear. Activity calls are given as the source filed them. Unless noted, calls come from the whole dose curve.

Experiment [1] is described as follows: Nuclear factor erythroid 2-related factor 2/antioxidant responsive element (Nrf2/ARE) small molecule agonists: qHTS cell viability counter screen in human keratinocytes (AID 1919968; active = well fitted curve in the direction sought with a large enough effect in the repeat runs; an effect the other way counts as inactive or inconclusive; note: nearly all actives have a fitted effect of over 55% in size; note: potency is the fitted concentration of half-maximal effect). The procedure, abridged:
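In human HaCaT keratinocytes stably expressing an ARE-driven luciferase, compound exposure lasted 23 h at 37 C under 5% CO2. Viable cells are quantified with a protease-based fluorogenic reagent (CellTiter-Fluor) read 1 h after addition.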

The target of experiment [2] is KiSS-1 receptor (Homo sapiens) (UniProt Q969F8). Put plainly: Human kisspeptin (KISS1R) small molecule agonists, calcium flux assay in KISS1R-HEK293 cells (AID 1920064; active = well fitted curve in the direction sought with a large enough effect in the repeat runs; an effect the other way counts as inactive or inconclusive). An outline of the steps:
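Concentration-response testing used 15 concentrations in triplicate on human KISS1R-expressing HEK293 cells. Calcium-dependent fluorescence (Ex/Em 480/540) was followed kinetically for 3 min after compound transfer.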

Experiment [3] can be described thus: G protein-coupled receptor (GPCR) small molecule agonists, calcium flux assay: HEK293 wild type cell line counter screen (AID 1920065). The procedure, abridged: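 Fluorescence intensity signals activation. After overnight (18 h) culture and a 1 h calcium dye load at 37 C, compounds are added by pin tool and the plate read at 480/540 nm for 3 min in 1 s steps.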

The nature of experiment [4]: p53 small molecule agonists, cell-based qHTS assay with human liver microsomes (AID 1963577).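 Note: p53 response element beta-lactamase reporter cells with liver microsomes plus NADPH.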 An outline of the steps: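 Steps: plate p53RE-bla cells, incubate 5 h at 37 C; add compound in DMSO; add microsomes (0.5 mg/mL final) and NADPH (0.5 mg/mL final); incubate 16 h at 37 C; add LiveBLAzer, 2 h RT; read fluorescence.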
The nature of experiment [5]: p53 small molecule agonists, cell-based qHTS assay with human liver microsomes: qHTS cell viability counter screen (AID 1963579). Note: nearly all actives have a fitted effect of over 45% in size. An outline of the steps:
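After the 460/530 nm beta-lactamase read, CellTiter-Glo was added to the same wells and luminescence measured after 30 min at room temperature, giving viability of p53RE-bla cells treated 16 h with compounds plus microsomes and NADPH.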

Experiment [6] is described as follows: p53 small molecule agonists, cell-based qHTS assay: qHTS cell viability counter screen (AID 1963581). Note: nearly all actives have a fitted effect of over 45% in size. The procedure, abridged: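 Luminescence from CellTiter-Glo, reflecting ATP content, serves as the cytotoxicity measure; it is taken after the 2 h reporter substrate step in HCT-116 p53RE-bla cells dosed for 16 h at 37 C.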
A short description of experiment [7]: p53 small molecule agonists, cell-based qHTS assay (AID 1963582; active = well fitted activation curve with a large enough effect in the signal ratio in the repeat runs, not every such curve was filed as active; the % refers to the signal ratio). The procedure, abridged:
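After plating, p53RE-bla cells sat 5 h in the incubator; compounds or DMSO vehicle were pinned in; a 16 h incubation at 37 C followed; FRET substrate was added and, 2 h later at RT, fluorescence was measured.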

Experiment [8] concerns the target 5-hydroxytryptamine receptor 2A (Homo sapiens) (UniProt P28223). As to the kind of experiment: 5-hydroxytryptamine receptor 2A (HTR2A) small molecule antagonists, cell-based qHTS assay (AID 1963586). Note: nearly all actives have a fitted effect of over 45% in size. Note: potency is the fitted concentration of half-maximal effect. An outline of the steps:
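CHO cells stably expressing human HTR2A were plated for 18 h at 37 C, then loaded with calcium dye for 1 h. Compounds were preincubated 5 min at room temperature before DOI (4 nM solution) was added. Kinetic fluorescence was read for 3 min.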

The target is the same in experiment [9]. As to the kind of experiment: 5-hydroxytryptamine receptor 2A (HTR2A) small molecule agonists, cell-based qHTS assay (AID 1963587). Note: nearly all actives have a fitted effect of over 30% in size. Note: potency is the fitted concentration of half-maximal effect. An outline of the steps:
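HTR2A-CHO cells, plated 18 h at 37 C/5% CO2, dye-loaded 1 h at 37 C; compounds in DMSO added by pin tool (agonist mode). Intracellular calcium flux read as kinetic fluorescence on FDSS over 2 min at 1 s intervals.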

Experiment [10] concerns the target Muscarinic acetylcholine receptor M1 (Homo sapiens) (UniProt P11229). As to the kind of experiment: Cholinergic receptor muscarinic 1 (CHRM1) small molecule antagonists, cell-based qHTS assay (AID 1963588). Note: nearly all actives have a fitted effect of over 40% in size. Note: potency is the fitted concentration of half-maximal effect. The procedure, abridged: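 Compounds were tested at 15 concentrations in three independent runs. Dye-loaded CHRM1-CHO cells were exposed 5 min at room temperature before stimulation by acetylcholine added at 50nM. Intracellular calcium was read kinetically on FDSS for 3 min.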

The target is the same in experiment [11]. As to the kind of experiment: Cholinergic receptor muscarinic 1 (CHRM1) small molecule agonists, cell-based qHTS assay (AID 1963589). Note: nearly all actives have a fitted effect of over 35% in size. An outline of the steps: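 Fluorescent calcium dye reports M1 activation in stably transfected CHO cells. Compounds, 15 concentrations, added after 1 h dye loading at 37 C; kinetic reading at 1 sec intervals.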
A short description of experiment [12]: cAMP Responsive Elements (CRE) small molecule agonists, cell-based qHTS assay (AID 1963590). An outline of the steps: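 Compound exposure lasted 3 h at 37 C/5% CO2 in CRE-bla HEK 293T cells grown in assay medium with 10% dialyzed FBS and 25 mM HEPES. Reporter signal came from LiveBLAzer B/G FRET substrate, 2 h, room temperature.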
Experiment [13] is described as follows: cAMP Responsive Elements (CRE) small molecule antagonists, cell-based qHTS assay (AID 1963591; active = well fitted inhibition curve with a large enough effect in the signal ratio in the repeat runs, not every such curve was filed as active; the % refers to the signal ratio). An outline of the steps:
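Stimulation used NKH477 at a final 0.25 uM for 3 h in compound-treated CRE-bla HEK293T cells, seeded 18 h beforehand. Reporter activity was measured with LiveBLAzer B/G FRET substrate after 2 h at room temperature.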

The target of experiment [14] is Beta-2 adrenergic receptor (Homo sapiens) (UniProt P07550). Put plainly: Adrenergic beta2 receptor (ADRB2) small molecule agonists, cell-based qHTS assay (AID 1963593).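 Note: CHO cells stably overexpressing human ADRB2.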 The procedure, abridged:
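CHO cells stably over-expressing ADRB2 were plated overnight at 37C, then dosed with compounds plus a stimulation mix containing 100uM IBMX and 25uM Ro-20-1724 for 0.5hr at room temperature. cAMP was measured by HTRF competition, 1hr.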

Experiment [15] addresses D(2) dopamine receptor (Homo sapiens) (UniProt P14416). Put plainly: Dopamine D2 receptor (DRD2) small molecule agonists, cell-based qHTS assay (AID 1963594). Note: nearly all actives have a fitted effect of over 35% in size. The procedure, abridged: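 HEK293 cells stably expressing DRD2 were cultured 24 h at 37 C, then given Ro20-1724 (0.1 mM final) and compounds for 10 min at room temperature. NKH477 (200nM) was then added for 30 min. cAMP was read by HTRF.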

The nature of experiment [16]: p53 small molecule agonists, cell-based qHTS assay with rat liver microsomes (AID 1963578). An outline of the steps: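 Metabolic activation is supplied by rat liver microsomes with NADPH (each 0.5 mg/mL final). p53RE-bla cells incubate with compound 16 h at 37 C; reporter activity is measured by LiveBLAzer fluorescence.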
The nature of experiment [17]: p53 small molecule agonists, cell-based qHTS assay with rat liver microsomes: qHTS cell viability counter screen (AID 1963580). Note: nearly all actives have a fitted effect of over 45% in size. An outline of the steps: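 Luminescent ATP readout (CellTiter-Glo, 30 min at room temperature) reports viability of p53RE-bla HCT-116 cells after 16 h at 37 C with test compounds under metabolic activation by rat liver microsomes and NADPH at 0.5 mg/mL final each.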

In experiment [18] the target is Beta-2 adrenergic receptor (Homo sapiens) (UniProt P07550). Put plainly: Adrenergic beta2 receptor (ADRB2) small molecule antagonists, cell-based qHTS assay (AID 1963592). Note: nearly all actives have a fitted effect of over 50% in size. Note: potency is the fitted concentration of half-maximal effect. The procedure, abridged: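 Assay format: CHO-ADRB2 cells, 18-20hr seeding at 37C/5% CO2, then compound plus 1nM isoproterenol agonist mix for 0.5hr RT. Homogeneous time-resolved fluorescence cAMP detection after 1hr, expressed as 665/615 nm ratio.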

Experiment [19] concerns the target D(2) dopamine receptor (Homo sapiens) (UniProt P14416). Put plainly: Dopamine D2 receptor (DRD2) small molecule antagonists, cell-based qHTS assay (AID 1963595; active = well fitted inhibition curve with a large enough effect in the signal ratio in the repeat runs, with a control signal flat; the % refers to the signal ratio; note: potency is the fitted concentration of half-maximal effect). The procedure, abridged:
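Stable D2 receptor HEK293 line, 24 h after seeding. Compound preincubated 10 min, then quinpirole (12 nM) with forskolin analogue NKH477 (200 nM), 30 min, room temperature. Detection by time-resolved FRET of cAMP.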

Chain of Beta-2 adrenergic receptor (Homo sapiens) (P07550 whole entry, looked up): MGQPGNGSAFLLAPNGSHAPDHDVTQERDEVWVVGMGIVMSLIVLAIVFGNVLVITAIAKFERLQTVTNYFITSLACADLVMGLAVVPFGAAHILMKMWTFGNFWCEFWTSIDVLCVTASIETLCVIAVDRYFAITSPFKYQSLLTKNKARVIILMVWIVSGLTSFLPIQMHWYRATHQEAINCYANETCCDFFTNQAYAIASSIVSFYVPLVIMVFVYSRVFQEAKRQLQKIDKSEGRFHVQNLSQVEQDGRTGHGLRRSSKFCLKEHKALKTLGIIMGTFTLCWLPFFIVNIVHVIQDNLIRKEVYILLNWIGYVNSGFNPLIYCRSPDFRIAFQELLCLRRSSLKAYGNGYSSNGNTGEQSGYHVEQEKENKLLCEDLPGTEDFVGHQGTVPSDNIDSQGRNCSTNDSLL
Chain of Muscarinic acetylcholine receptor M1 (Homo sapiens) (P11229 whole entry, looked up): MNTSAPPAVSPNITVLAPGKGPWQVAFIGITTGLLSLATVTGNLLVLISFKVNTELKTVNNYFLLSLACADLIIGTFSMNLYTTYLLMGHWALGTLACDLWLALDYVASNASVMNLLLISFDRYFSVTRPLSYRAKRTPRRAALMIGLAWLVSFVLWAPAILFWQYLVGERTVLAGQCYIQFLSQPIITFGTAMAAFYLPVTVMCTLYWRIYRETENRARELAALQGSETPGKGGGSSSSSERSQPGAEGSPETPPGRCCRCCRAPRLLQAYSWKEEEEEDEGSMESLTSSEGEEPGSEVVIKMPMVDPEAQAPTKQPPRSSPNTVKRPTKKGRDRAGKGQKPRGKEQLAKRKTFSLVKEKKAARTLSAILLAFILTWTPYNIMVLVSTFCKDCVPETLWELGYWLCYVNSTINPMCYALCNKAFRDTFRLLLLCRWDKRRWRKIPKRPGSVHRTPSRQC
Chain of 5-hydroxytryptamine receptor 2A (Homo sapiens) (P28223 whole entry, looked up): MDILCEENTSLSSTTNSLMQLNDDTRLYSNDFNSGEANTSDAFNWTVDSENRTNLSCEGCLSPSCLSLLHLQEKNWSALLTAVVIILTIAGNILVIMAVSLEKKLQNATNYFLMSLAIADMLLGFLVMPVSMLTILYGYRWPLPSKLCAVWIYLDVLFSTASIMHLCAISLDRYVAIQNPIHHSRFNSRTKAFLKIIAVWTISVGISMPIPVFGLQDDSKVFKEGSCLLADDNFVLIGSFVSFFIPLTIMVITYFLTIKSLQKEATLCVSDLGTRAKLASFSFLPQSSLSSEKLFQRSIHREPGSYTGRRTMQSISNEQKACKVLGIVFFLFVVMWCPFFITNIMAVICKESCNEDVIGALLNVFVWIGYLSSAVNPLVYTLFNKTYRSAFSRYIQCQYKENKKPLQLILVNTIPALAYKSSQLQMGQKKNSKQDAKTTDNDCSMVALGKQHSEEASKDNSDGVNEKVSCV
Chain of KiSS-1 receptor (Homo sapiens) (Q969F8 whole entry, looked up): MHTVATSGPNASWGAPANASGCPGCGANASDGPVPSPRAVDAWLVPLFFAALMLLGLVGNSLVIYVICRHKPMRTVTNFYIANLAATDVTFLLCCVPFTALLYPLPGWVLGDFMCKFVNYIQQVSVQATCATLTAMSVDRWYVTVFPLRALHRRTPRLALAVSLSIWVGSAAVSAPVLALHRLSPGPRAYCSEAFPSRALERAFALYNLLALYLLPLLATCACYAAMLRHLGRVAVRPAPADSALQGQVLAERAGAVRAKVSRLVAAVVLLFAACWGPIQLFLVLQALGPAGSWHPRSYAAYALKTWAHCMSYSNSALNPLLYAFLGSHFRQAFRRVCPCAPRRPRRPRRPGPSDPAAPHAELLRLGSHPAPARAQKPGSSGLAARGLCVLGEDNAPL
Chain of D(2) dopamine receptor (Homo sapiens) (P14416 whole entry, looked up): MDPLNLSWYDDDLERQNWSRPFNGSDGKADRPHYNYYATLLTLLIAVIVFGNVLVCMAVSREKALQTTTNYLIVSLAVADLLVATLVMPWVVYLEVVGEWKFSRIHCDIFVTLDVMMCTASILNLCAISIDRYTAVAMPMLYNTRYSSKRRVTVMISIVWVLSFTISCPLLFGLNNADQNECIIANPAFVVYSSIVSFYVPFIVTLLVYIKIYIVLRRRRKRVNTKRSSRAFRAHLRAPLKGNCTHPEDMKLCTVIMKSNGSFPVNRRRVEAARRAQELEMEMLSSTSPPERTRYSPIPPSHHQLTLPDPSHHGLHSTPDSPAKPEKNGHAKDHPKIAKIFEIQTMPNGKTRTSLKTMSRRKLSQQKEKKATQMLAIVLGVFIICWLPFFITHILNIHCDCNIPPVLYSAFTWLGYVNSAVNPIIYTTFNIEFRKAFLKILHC

Take `CSc1c(Cl)c(Cl)c(Cl)c(Cl)c1Cl`: the Potency entry in [1], in [2], in experiment [3], in experiment [4], in experiment [5] and in [6] was “inactive” throughout. The Potency result in [7], in experiment [8], in [9], in [10], in experiment [11] and in experiment [12] was “inactive” in each case. Moreover, the Potency entry in experiment [13], in experiment [14] and in experiment [15] was “inactive” throughout.

For the compound `CCOc1ccc(NC(C)=O)cc1N`, the Potency result in experiment [1], in experiment [2], in experiment [3], in [4], in experiment [16] and in [17] was “inactive” each time. For the same compound, the Potency result in experiment [6], in experiment [7], in experiment [10], in experiment [11], in [12] and in experiment [13] was “inactive” in each case. Besides, the Potency entry in experiment [18], in [15] and in [19] was “inactive” throughout.

Regarding `Cc1c(N)c(=O)n(-c2ccccc2)n1C`, the Potency entry in experiment [1], in experiment [2], in experiment [3], in experiment [5], in experiment [17] and in experiment [6] was “inactive” in each case. Further, the Potency entry in [8], in experiment [9], in experiment [10], in experiment [11], in experiment [13] and in experiment [18] was “inactive” in each case. In addition, the Potency entry in experiment [14], in experiment [15] and in experiment [19] was “inactive” in each case.

With `CCOC(=O)C1=C[C@]2(CC)CCCN3CCc4c(n1c1ccccc41)[C@@H]32`, the Potency entry in [1], in experiment [2], in experiment [3], in experiment [16], in [5] and in experiment [17] was “inactive” throughout. The Potency entry in experiment [8], in [10], in experiment [11], in [12], in [13] and in experiment [18] was “inactive” in each case. Moreover, the Potency entry in experiment [15] and in experiment [19] was “inactive” each time. Further, the Potency in experiment [9] is 23.9 µM (active).

As for `Cc1onc(-c2ccccc2)c1-c1ccc(S(N)(=O)=O)cc1`, the Potency entry in experiment [1], in [2], in [3], in experiment [5], in experiment [17] and in [6] was “inactive” throughout. Besides, the Potency entry in experiment [12], in [13], in experiment [18], in experiment [15] and in [19] was “inactive” in each case.

Regarding `O=C(O)[C@@H]1CSCN1`, the Potency result in [1], in experiment [2], in experiment [3], in experiment [5], in experiment [17] and in experiment [6] was “inactive” in each case. Further, the Potency entry in experiment [8], in experiment [9], in experiment [10], in experiment [12], in [18] and in experiment [14] was “inactive” throughout. For the same compound, the Potency result in experiment [15] and in experiment [19] was “inactive” throughout.

Regarding `COC(=O)/C=C/C(C)=C\C=C\C(C)=C\C=C\C=C(C)\C=C\C=C(C)\C=C\C(=O)O`, the Potency result in experiment [1], in experiment [2], in experiment [3], in experiment [4], in experiment [16] and in [5] was “inactive” each time. The Potency entry in [17], in experiment [6], in experiment [8], in [9], in [10] and in [12] was “inactive” each time. Moreover, the Potency entry in experiment [18], in [15] and in experiment [19] was “inactive” each time.

Turning to `OC(CN1CCC(Cc2ccc(F)cc2)CC1)c1ccc(Cl)cc1` (centres undefined), the Potency was 29.8 µM (active) in [1] and 1.63 µM (active) in experiment [8]. In addition, the Potency result in experiment [2], in experiment [3], in experiment [4], in [16], in experiment [5] and in experiment [17] was “inactive” in each case. Moreover, the Potency result in experiment [6], in [11], in experiment [12], in [13] and in [15] was “inactive” throughout.

For the compound `CCCCC[C@H](O)/C=C/[C@H]1[C@H](O)CC(=O)[C@@H]1C/C=C\CCCC(=O)O`, the Potency entry in experiment [1], in experiment [2], in experiment [3], in experiment [4], in [16] and in experiment [17] was “inactive” each time. Moreover, the Potency result in [8], in experiment [9], in experiment [10], in experiment [11] and in [18] was “inactive” each time. Besides, the Potency in experiment [19] was 0.0075 µM (active).

Take `COCCCOCCCOC`: the Potency entry in experiment [1], in [2], in [3], in [5], in [17] and in [6] was “inactive” each time. For the same compound, the Potency result in [8], in experiment [9], in experiment [10], in experiment [11], in experiment [12] and in experiment [13] was “inactive” throughout. In addition, the Potency entry in experiment [18], in experiment [14] and in experiment [19] was “inactive” each time.

Consider `CCCCCCCCCCCCOCCOCCOCCOCCOCCOCCOCCOCCOCCO`, for which the figures for the Potency in [1] and in experiment [10] were 29.8 µM (active) and 9.18 µM (active), respectively. In addition, the Potency entry in experiment [2], in [3], in experiment [16], in [17], in [6] and in experiment [7] was “inactive” each time. In addition, the Potency result in experiment [9], in experiment [11], in [18], in experiment [14] and in [19] was “inactive” each time.

Take `CCCCCCCCCOC(=O)CCCCC(=O)OCCCCCCC`: the Potency result in experiment [1], in experiment [2], in [3], in [4], in experiment [16] and in experiment [5] was “inactive” each time. Moreover, the Potency entry in [6], in [7], in experiment [8], in experiment [10], in experiment [12] and in [13] was “inactive” each time. Besides, the Potency entry in [14], in experiment [15] and in experiment [19] was “inactive” each time. Besides, the Potency in experiment [18] was 15.4 µM (active).
